E-sel TNF inh – E-selectin induction blockers in HUVEC – imaging, immunofluorescence, high content, primary screen. 120,000 compounds, 0.71% hits. HUVEC TNFa-induced E-selectin immunofluorescence. inhibition, % at 2 µM. AID 1246, 2008;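 active means inhibition above the batch mean plus 3 SD, and confirmed as a hit on visual image review, cut at about 43% in these data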;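 further: 0% = TNF-stimulated DMSO wells and 100% = unstimulated control wells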
CYP2C19 inhib – blockers of cytochrome P450 2C19 activity – biochemical, luminescence, ADME assay, primary screen. P33261. CYP2C19 Supersomes, luciferin-H EGE luminescence, 30 min. inhibition, % at 5 µM. 96,000 compounds, 21% hits;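 active means CYP2C19 inhibition above a set limit at 5 µM in the primary screen, cut at about 50% in these data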;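 further: plate controls were negative control wells for no effect and 2.5 mM tranylcypromine positive control for full effect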
CYP2C19 act – human CYP2C19 activators, primary screen, biochemical, luminescence; Cytochrome P450 2C19 (Homo sapiens), P33261; recombinant CYP2C19, luciferin-H EGE luminescence; stronger effect = higher value; 0 = fully inhibited enzyme, 1 = untreated enzyme; activation factor at 5 µM; 96,000 tested, under 10 active;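 active means activation factor of at least 2 at 5 µM in the primary screen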;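 further: 0 = wells with 2.5 mM tranylcypromine and 1 = vehicle-only wells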
CYP2C9 activ – human CYP2C9 activators, primary screen, biochemical, luminescence; Cytochrome P450 2C9 (Homo sapiens), P11712; recombinant CYP2C9, luciferin-H conversion; stronger effect = higher value; factor 1 = untreated enzyme, 0 = blocked; activation factor at 5 µM; 96,000 compounds, 1.4% hits;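 active means activation factor of 2 or more for CYP2C9 at a 5 µM dose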;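 further: 0 = sulfaphenazole-blocked wells and 1 = vehicle-only wells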
Target sequence (P11712 whole entry, looked up): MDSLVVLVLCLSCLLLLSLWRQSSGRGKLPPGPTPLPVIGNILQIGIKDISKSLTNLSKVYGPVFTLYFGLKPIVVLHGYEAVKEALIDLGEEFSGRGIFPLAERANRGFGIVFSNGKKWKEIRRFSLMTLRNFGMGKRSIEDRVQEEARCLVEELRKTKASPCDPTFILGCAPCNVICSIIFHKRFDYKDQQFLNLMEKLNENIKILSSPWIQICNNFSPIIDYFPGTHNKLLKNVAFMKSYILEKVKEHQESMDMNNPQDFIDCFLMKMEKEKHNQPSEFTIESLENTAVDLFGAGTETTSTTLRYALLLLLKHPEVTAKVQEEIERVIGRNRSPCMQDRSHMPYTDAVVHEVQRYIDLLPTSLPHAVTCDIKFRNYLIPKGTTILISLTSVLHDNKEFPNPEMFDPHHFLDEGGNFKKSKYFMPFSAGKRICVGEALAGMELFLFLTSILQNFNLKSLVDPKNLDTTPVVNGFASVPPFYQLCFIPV
CYP2C9 inhib – blockers of cytochrome P450 2C9 activity – biochemical, luminescence, ADME assay, primary screen; P11712; CYP2C9 Supersomes, luciferin-H conversion; inhibition, % at 5 µM; 96,000 compounds, 20% hits;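 active means blocking of liver enzyme CYP2C9 beyond about 50% at 5 µM, limit read from the data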
cytoskel mod – modifiers of F-actin cytoskeleton organization, primary screen, imaging, HUVEC, phalloidin staining, high-content imaging; HUVEC TNFa F-actin phalloidin imaging; inhibition, % at 2 µM; 91,000 compounds, 0.18% hits;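 active means inhibition above the batch mean plus 3 SD and confirmed as a hit by visual image inspection, cut at about 30% in these data, passing the limit was not always enough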
* marks the source's active call; other numbers are inactive results; ? = inconclusive; . = not tested or not shown. Hits are enriched below; roughly 22% of the tested compounds scored in any of these assays.

SMILES	E-sel TNF inh	CYP2C19 inhib	CYP2C19 act	CYP2C9 activ	CYP2C9 inhib	cytoskel mod
c1ccc(CCN2CCN(c3ncnc4c3cnn4-c3ccccc3)CC2)cc1	-2	79*	0.2	0.2	78*	11
Cc1cccc(C(=O)Oc2ccccc2C2C[C@]3(C)CC(=O)NC3N2C(=O)c2cccc(C)c2)c1 (stereo partly drawn)	-15	41	0.6	0.4	57*	?
O=C1c2ccccc2C(=O)N1c1ccc(-c2nc3ccccc3o2)cc1	18	-12	1.1	1.1	-6	-3
S=C(NCc1ccccn1)Nc1ccc(Cl)cc1Cl	.	66*	0.3	1	4	22
O=C(O)c1ccccc1NS(=O)(=O)c1ccccc1C(F)(F)F	5	4	1	0.3	66*	-12
Cn1cc(SCC(=O)N2CCN(c3ccccc3)CC2)c2ccccc21	.	99*	0	1	4	-5
CCc1ccc(C(=O)c2ccccc2C(=O)O)s1	-4	6	0.9	1	4	-3
O=C(Nc1nc(-c2ccccc2)cs1)C1c2ccccc2Oc2ccccc21	-37	12	0.9	0.3	72*	12
CCOc1ccc(-c2ncncc2-c2ccc(OC)cc2)c(O)c1	-24	33	0.7	0.5	54*	11
O=C(NN=C1CCN(Cc2ccccc2)CC1)c1ccccc1	68*	.	.	.	.	.
Oc1c(C=NCc2ccccc2)sc2ccccc12	-20	.	.	.	.	.
CC(N1CCOC1=O)S(=O)(=O)c1ccccc1 (stereo not drawn)	20	-2	1	1	-1	-9
CCC(C)NS(=O)(=O)c1ccc(NC(=O)CCC2CCCCC2)cc1 (stereo not drawn)	-11	4	1	0.9	8	6
CCOC(=O)NC(Nc1cc(C)ccn1)(C(F)(F)F)C(F)(F)F	12	54*	0.5	0.8	20	39
O=C(Nc1nc(-c2cccs2)cs1)c1ccco1	-2	.	.	.	.	.
CCOC(=O)C1CCCCN1C(=O)CCc1c(C)nc2cc(-c3ccccc3)nn2c1C (stereo not drawn)	11	68*	0.3	0.4	60*	1
O=C(Nc1ccc(-c2nnco2)cc1)c1ccccc1	-14	83*	0.2	0.2	77*	11
CCCCCCCCS(=O)c1sc2nc(C)cc(C)c2c1N (stereo not drawn)	9	88*	0.1	0.2	79*	.
COc1ccc(NC(=O)Cc2nc3ccccc3[nH]2)cc1	-13	67*	0.3	0.7	26	-24
CCOC(=O)N1CCN(CC(=O)Nc2c(C(=O)OC)[nH]c3cc(C)ccc23)CC1	-20	2	1	0.9	6	0
O=C(Nc1ccn(Cc2c(F)c(F)cc(F)c2F)n1)c1ccc(COc2ccc(Cl)cc2Cl)o1	-10	92*	0.1	0	99*	5
CC(C)(C)C1CCC(OC(=O)c2ccncc2)CC1 (stereo not drawn)	-6	99*	0	0.1	94*	-6
Cc1ccc(S(=O)(=O)NC(CC(C)C)C(=O)Oc2ccc3c4c(c(=O)oc3c2)CCC4)cc1 (stereo not drawn)	.	31	0.7	0.8	24	32
CCOC(=O)c1c(-c2ccccc2)oc2ccc(OCC)cc12	-17	.	.	.	.	.
O=C(CSc1nnc(-c2ccco2)o1)NC1CCCCC1	9	55*	0.4	0.9	10	6
SMILES	E-sel TNF inh	CYP2C19 inhib	CYP2C19 act	CYP2C9 activ	CYP2C9 inhib	cytoskel mod
CC(CCc1ccccc1)NC(=O)C(=O)NCCc1ccccc1 (stereo not drawn)	2	.	.	.	.	.
Cc1noc(C)c1C(=O)N1CC(C)OC(C)C1 (stereo not drawn)	1	-6	1.1	1	4	.
O=C(c1cc2ccccc2o1)c1cccs1	6	49	0.5	0.5	51*	59
CC(C)OC(=O)CCCCCN1C(=O)CSC1=S	-6	99*	0	0.1	91*	-6
Cc1ccc(C(=O)c2c(NC(=O)c3cccnc3)sc3c2CCCC3)cc1	-52	24	0.8	0.8	15	-11
Cc1ccc(S(=O)(=O)NC2=NCCC2)cc1	-24	7	0.9	1.1	-8	14
Clc1ccc(NCc2nncn2-c2ccccc2)cc1	9	98*	0	0.7	26	37
O=C(Nc1ccc2c(c1)OCO2)C(c1ccccc1)N1CCCCC1 (stereo not drawn)	.	58*	0.4	0.4	60*	5
CSC(SC)=C(C(C)=O)C(=O)c1ccc(C)cc1	16	.	.	.	.	.
CCOC(=O)CSc1nc2c(c(-c3ccc(C)o3)c1C#N)CCCC2	-16	70*	0.3	0.5	47	-29
C=CCn1cnc2scc(-c3ccc(C)cc3)c2c1=O	14	92*	0.1	0.3	65*	-17
Cc1noc(C)c1CSc1nnc(-c2ccncc2)n1-c1cccc(Cl)c1C	-49	100*	0	0.1	94*	.
O=C(CCCOc1ccc(Cl)cc1)N1CCCCCC1	15	95*	0	0.4	59*	-31
Cc1ccc(Cn2ccc(NC(=O)c3cc(-c4cccs4)on3)n2)cc1	2	1	1	0.8	22	.
Cc1noc2ncnc(N3CCCCC3)c12	-48	.	.	.	.	.
CCC(NC(=O)Nc1nnc(C(F)(F)F)s1)(C(F)(F)F)C(F)(F)F	-30	15	0.8	0.3	71*	-27
CCOC(=O)CSC1=C(C#N)C(c2ccc(C)o2)CC(=O)N1 (stereo not drawn)	-8	.	.	.	.	.
COc1cc(-n2c(C)nc3cc(C(=O)NCCN4CCOCC4)ccc32)cc(OC)c1OC	7	-4	1	1	4	-17
COc1ccc(CN2C(=O)[C@@H]3C(c4ccc(F)cc4)=NO[C@@H]3C2=O)cc1	-6	-11	1.1	1.2	-25	36
CCCCCOc1ccc(Cn2ccnc2)cc1[N+](=O)[O-]	-30	.	.	.	.	.
O=C1c2ccccc2C(=O)c2cc(S(=O)(=O)Nc3ccccc3)ccc21	5	.	.	.	.	.
COc1ccc(C2=Nc3ccccc3OC2)cc1	-5	70*	0.3	0.4	58*	-20
CCCNS(=O)(=O)c1cccc(C(=O)NC2CCCc3ccccc32)c1 (stereo not drawn)	-10	78*	0.2	0.1	89*	6

Compound activity deposited in PubChem BioAssay by several laboratories.
